Compound activity as filed in PubChem.
HTR5A ag ctr: HTR5A agonism, opioid heterodimer counter-screen | P47898 | HTR5A agonist assay, luminescence, cell-based | activation, % at 9.3 µM | 340,000 tested, 0.61% active | AID 504692; in the data active = activation mostly above about 9.5%, no sharp cut-off; inactive = mostly below about 7.6%;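 note: 0% = cells with vehicle only and 100% = reference agonist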
Target sequence (P47898 whole entry, looked up): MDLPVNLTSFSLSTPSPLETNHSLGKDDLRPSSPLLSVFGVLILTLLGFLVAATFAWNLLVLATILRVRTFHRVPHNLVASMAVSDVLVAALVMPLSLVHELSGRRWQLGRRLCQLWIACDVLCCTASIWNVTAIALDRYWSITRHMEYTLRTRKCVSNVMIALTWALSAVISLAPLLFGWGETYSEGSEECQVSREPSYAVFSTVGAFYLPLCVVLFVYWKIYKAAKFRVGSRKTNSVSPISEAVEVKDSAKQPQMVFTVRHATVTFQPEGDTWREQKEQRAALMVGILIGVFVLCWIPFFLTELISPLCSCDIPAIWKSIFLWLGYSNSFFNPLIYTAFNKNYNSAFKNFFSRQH
m5-HT2A agonist: agonists of mouse serotonin 5-HT2A receptor (HTR2A) | P35363 | CHO-K1 mHTR2A beta-arrestin complementation, luminescence; percent of 30 µM serotonin response | activation, % at 7.6 µM | 360,000 tested, 0.66% active;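 active = activation above a run cutoff, the mean activation of all tested compounds plus 3 SD, cut at about 14% in these data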;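 note: 0% = plate median of compound wells and 100% = 30 µM serotonin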
HTR5A inv ctr: HTR5A inverse agonism, opioid heterodimer counter-screen. HTR5A cell line, luminescence. inhibition, % at 9.3 µM. 340,000 tested, 0.083% active; in the data active = inhibition mostly above about 23%, no sharp cut-off; inactive = mostly below about 18%;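 note: 0% = cells with DMSO and 100% = no-cell wells with DMSO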
MOR-DOR ag-1: OPRM1-OPRD1 heterodimerization agonism | P35372+P41143 | cells, luminescence | activation, % at 9.3 µM | 340,000 tested, 0.3% active | AID 504326;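 note: 0% = vehicle-treated cells and 100% = reference agonist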
OPRM1-OPRD1 inv: inverse agonist of human OPRM1-OPRD1 heterodimerization; inhibition, % at 9.3 µM; 340,000 tested, 0.21% active; cell-based MOR-DOR heterodimer luminescence, inverse agonism; P35372+P41143; in the data active = inhibition above about 22%, passing the limit was not always enough;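 note: 0% = cells with DMSO and 100% = wells without cells with DMSO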
MOR-DOR ag-2: promotes OPRM1-OPRD1 heterodimerization in HTR5A counter-screen | 800 tested, 13% active | activation, % at 9.3 µM | AID 504913 | shares compounds with HTR5A ag ctr | U2OS counter-screen cells, complementation luminescence, 3 h
HTR5A ag confirm: HTR5A (human) agonism, confirmation. shares compounds with HTR5A ag ctr. HTR5A agonist cell assay, luminescence. activation, % at 9.3 µM. 800 tested, 17% active; in the data active = activation above about 17%;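 note: 0% = cells with vehicle only and 100% = full reference agonist response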
* marks the source's active call; other numbers are inactive results; . = no result shown. Shown are actives, neighbours in structure and some others; about 1.6% of the full set was active somewhere. Cut-off read from the data, not from the text of the source, unless noted: active = activation above about 18%; inactive = the rest.

SMILES	HTR5A ag ctr	m5-HT2A agonist	HTR5A inv ctr	MOR-DOR ag-1	OPRM1-OPRD1 inv	MOR-DOR ag-2	HTR5A ag confirm
COc1ccccc1N1CCN(C(=O)c2sc3ncnc(N4CCN(c5ccccn5)CC4)c3c2C)CC1	1	-5	-3	0	1	.	.
CC(C)C1COC(c2cccn2Cc2ccccc2Cl)=N1 (stereo not drawn)	1	-6	-4	5	-34	.	.
O=C(CC(NC(=O)c1ccccc1Cl)c1ccccc1)NC1=NCCS1 (stereo not drawn)	6	-8	21	-2	11	.	.
CCOc1ncccc1C(=O)OC(C)C(=O)NC(=O)NC1CCCCC1 (stereo not drawn)	3	4	-5	1	-3	.	.
O=C(Nc1cccnc1)c1cc2c(s1)-c1ccccc1OC2	-2	-6	-4	2	-13	.	.
COC(=O)c1c(C(=O)OC)c2n(c1C)Cc1ccccc1C2	15*	4	1	-1	6	0	3
Oc1c(C(c2cccs2)N2CCN(c3cccc(Cl)c3)CC2)sc2ncnn12 (stereo not drawn)	18*	-2	6	0	-1	2	3
O=C(NCC(=O)N1CCOCC1)c1ccc(Br)o1	6	11	-16	0	2	.	.
c1ccc(CSc2nnc(NC3CCCCC3)s2)cc1	.	-1	.	.	.	.	.
Cc1cc(=O)[nH]c(N/N=C/c2c[nH]c3ccccc23)n1	24*	0	17	0	0	3	46*
COc1cccc(CC(=O)Nc2cccc3ccccc23)c1	0	-1	-1	-1	4	.	.
CC(C)(C)OC(=O)NCCCC[C@@H](C(=O)N1CCN(C(=O)OC(C)(C)C)CC1)n1cc(CCC(=O)O)nn1	1	-6	-15	-2	9	.	.
COc1ccc(C(=O)Nc2cccc([N+](=O)[O-])c2)cc1Br	19*	-2	-47	12	-51	8	0
O=C(C[C@H]1C[C@H](C(=O)N2CCOCC2)[C@@]2(CCC3CCCC3)c3[nH]c4cc(-c5ccco5)ccc4c3CCN2C1=O)NCCc1ccccn1	2	4	-7	-1	3	.	.
C/C(=N\NC(=O)c1ccccc1O)c1ccc(Br)s1	15*	2	-54	-4	20	0	28*
O=C(NCCc1c[nH]c2ccccc12)C(=O)Nc1cc2c3c(c1)CC(=O)N3CCC2	16*	1	-39	0	1	31*	13
COc1ccc(C(NC(=O)C2CCN(Cc3ccc(Oc4ccccc4)cc3)CC2)c2ccccn2)cc1 (stereo not drawn)	.	-11	.	.	.	.	.
Oc1c(C(c2cccs2)N2CCOCC2)sc2ncnn12 (stereo not drawn)	14	2	-42	0	-2	.	.
CCC(C(=O)Nc1ncn[nH]1)(C(F)(F)F)C(F)(F)F	18*	1	-12	-1	4	0	1
Cn1cc(CN2CCC(C(=O)Nc3ccc(Oc4ccccc4F)cc3)CC2)cn1	-2	-3	7	0	-1	.	.
CCOc1cc(C(=O)OCc2ccc([N+](=O)[O-])cc2)ccc1OCC(=O)N1CCOCC1	17*	-3	-43	0	0	1	1
Cc1ccccc1C(=O)NNC(=O)c1cccc([N+](=O)[O-])c1	17*	2	15	2	-12	2	2
COc1cccc(CNC(=O)COC(=O)CNC(=O)c2ccc(-c3ccccc3)cc2)c1	15*	-5	-37	-1	5	4	-2
O=S(=O)(N/N=C\C=C\c1ccccc1)c1ccc(Cl)cc1	28*	1	-106	8	-43	4	43*
O=C(NCCc1cnc[nH]1)Nc1cccc(C(F)(F)F)c1	17*	-4	-21	2	-11	0	12
SMILES	HTR5A ag ctr	m5-HT2A agonist	HTR5A inv ctr	MOR-DOR ag-1	OPRM1-OPRD1 inv	MOR-DOR ag-2	HTR5A ag confirm
O=C(c1ccc(Cl)c(S(=O)(=O)N2CCCCCC2)c1)N1CCN(c2ccccn2)CC1	25*	0	-90	2	-12	1	31*
CCn1cc(CN2CCC(C(=O)Nc3cccc(-c4cccc(F)c4)c3)CC2)cn1	2	-10	-7	-4	14	.	.
CCCCCCCCCC[n+]1cccc2c3ccccc3ccc21	22*	-5	5	0	2	4	5
C=CCn1c(SCC(=O)NC(=O)NCc2ccco2)nc2sc(C)c(C)c2c1=O	17*	9	-44	14	-84	-3	-5
CCOC(=O)N1CCN(C(=O)CCC(=O)N2CCOc3ccc(C)cc32)CC1	21*	-2	-51	-2	8	4	-2
COc1ccc(CSCC(=O)N/N=C/c2ccccc2OCc2ccccc2)cc1	22*	-1	-58	1	-5	1	1
C=CCNC(=O)c1onc(CSc2ccc(F)cc2)c1C(=O)NCC=C	22*	3	-64	1	-6	1	-1
Cc1ccccc1OCc1n(CC(=O)OC2CC(C)CCC2C(C)C)c2ccccc2[n+]1C (stereo not drawn)	18*	-6	-51	4	-21	14	7
Cn1nccc1-c1ccc(C(=O)NCc2ccc(Cl)cc2)c2occc12	.	-1	.	.	.	.	.
COc1ccc2c(CN3CCCCCCC3)cc(=O)oc2c1	.	-1	.	.	.	.	.
Cc1cc(CNC(=O)c2ccc3c(c2)OCO3)c2ccccc2n1	1	2	10	-1	5	.	.
CC[C@@]12C(=O)N(c3cccc(F)c3)C(=O)N1[C@H](c1ccc(Cl)cc1)[C@@H]1C(=O)N(C3CCCCC3)C(=O)[C@@H]12	15*	6	-10	8	-47	19*	11
COc1ccc(-n2c(=O)[nH]cc(C(=O)Nc3ccc4c(c3)OCCO4)c2=O)cc1OC	1	5	20	-3	15	.	.
CCN(CC)C(=O)c1cn(CC)c(=O)c2cc(OC)c(OC)cc12	-5	1	-1	-3	16	.	.
COc1ccc(-c2c(-c3ccsc3)oc(=O)c3cc(OC)c(OC)cc23)cc1	23*	4	-61	1	-6	3	1
COc1ccc(OC)c(NC(=O)COC(=O)c2cc3c(s2)CCC3)c1	15*	2	-21	0	-1	2	0
CCc1nc2ccccc2c(C(=O)Nc2cccc(C)c2)c1C	2	4	-12	0	1	.	.
COc1ccc(OC)c(C2=Nn3c(nnc3-c3ccncc3)SC2)c1	-4	-3	-5	-1	6	.	.
O=C(CCC(=O)N1CCN(c2ccccn2)CC1)Nc1nnc(C(F)(F)F)s1	7	3	-17	-2	8	.	.
Cc1nn(CC(=O)NCC(C)c2ccccc2)c(=O)c2cc3occc3n12 (stereo not drawn)	4	2	7	-2	11	.	.
Cc1ccc(N2CCN(C(=O)N3CCCC3)CC2)cc1Cl	-2	2	-46	-1	4	.	.
Cc1ccc(S(=O)(=O)N2CCCOC2CNC(=O)C(=O)NCCc2c[nH]c3ccccc23)cc1 (stereo not drawn)	30*	12	-91	2	-12	3	26*
